About 83,000 compounds went through this panel and 20% of them were active in at least one assay; those are over-represented in the sample as a whole.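 Assay: single dose, 48 h. Readout: percent growth (0 = no net growth; negative = cell death). Active: <10.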 Calls of active or inactive are those of the source.
Experiments:
Assay in all cases: NCI-60 one-dose screen, 48 h (100 = growth as untreated, 0 = no growth, -100 = all killed)
Conditions in all cases: 10 µM unless noted
SR leukemia = tested on: SR leukemia
OVCAR-8 ovarian = tested on: OVCAR-8 ovarian
OVCAR-5 ovarian = tested on: OVCAR-5 ovarian
OVCAR-4 ovarian = tested on: OVCAR-4 ovarian
SK-OV-3 ovarian = tested on: SK-OV-3 ovarian
IGROV1 ovarian = tested on: IGROV1 ovarian
OVCAR-3 ovarian = tested on: OVCAR-3 ovarian
HS 578T breast = tested on: HS 578T breast
NCI/ADR-RES ovarian = tested on: NCI/ADR-RES ovarian
T-47D breast = tested on: T-47D breast
BT-549 breast = tested on: BT-549 breast
MDA-MB-435 melanoma = tested on: MDA-MB-435 melanoma
SW-620 colon = tested on: SW-620 colon
MCF7 breast = tested on: MCF7 breast
HCT-116 colon = tested on: HCT-116 colon
HCC-2998 colon = tested on: HCC-2998 colon
KM12 colon = tested on: KM12 colon
RPMI-8226 leukemia = tested on: RPMI-8226 leukemia

Measured: growth

CC(=O)Nc1cc2c3c(cccc3c1)-c1ccccc1-2
inactive: SR leukemia 81.6% | OVCAR-8 ovarian 86.1% | OVCAR-5 ovarian 85.6% | OVCAR-4 ovarian 71.5% | SK-OV-3 ovarian 105% | IGROV1 ovarian 59% | OVCAR-3 ovarian 92.8% | HS 578T breast 112% | NCI/ADR-RES ovarian 84.5% | T-47D breast 75.4% | BT-549 breast 64.7% | MDA-MB-435 melanoma 68.4% | SW-620 colon 99.7% | MCF7 breast 96.9% | HCT-116 colon 95.9% | HCC-2998 colon 87.8% | KM12 colon 51.1%

CCC(=O)Nc1cc2c(cc1Cl)-c1ccccc1C2
inactive: SR leukemia 101% | OVCAR-8 ovarian 98% | OVCAR-5 ovarian 85.5% | OVCAR-4 ovarian 101% | SK-OV-3 ovarian 107% | IGROV1 ovarian 86.4% | OVCAR-3 ovarian 106% | HS 578T breast 111% | T-47D breast 85.2% | BT-549 breast 86.1% | MDA-MB-435 melanoma 113% | SW-620 colon 101% | MCF7 breast 95.2% | HCT-116 colon 99.2% | HCC-2998 colon 87% | KM12 colon 95.2%

O=C(O)c1ccc2cccnc2c1O
inactive: OVCAR-8 ovarian 13.6% | OVCAR-5 ovarian 24.2% | OVCAR-4 ovarian 17.7% | T-47D breast 10.3% | MDA-MB-435 melanoma 10.1% | SW-620 colon 26.1% | MCF7 breast 10.8% | HCC-2998 colon 10.2% | KM12 colon 15.1%
active: SR leukemia 5.47% | SK-OV-3 ovarian -10.7% | IGROV1 ovarian 5.01% | OVCAR-3 ovarian 1.49% | NCI/ADR-RES ovarian -1.54% | BT-549 breast -16.5% | HCT-116 colon 2.32%

N#CC1c2ccccc2C=CN1C(=O)N(c1ccccc1)c1ccccc1 (centres undefined)
inactive: OVCAR-8 ovarian 76% | OVCAR-5 ovarian 107% | OVCAR-4 ovarian 77% | SK-OV-3 ovarian 110% | IGROV1 ovarian 13.5% | HS 578T breast 52.9% | NCI/ADR-RES ovarian 96.2% | MDA-MB-435 melanoma 58.7% | SW-620 colon 21.8% | MCF7 breast 49.9% | HCT-116 colon 26.5% | HCC-2998 colon 96.8% | KM12 colon 102%
active: SR leukemia 1.1% | OVCAR-3 ovarian -34.3% | T-47D breast -1.33%

CC1C(C)N(C(=O)CCl)c2ccccc2N1C(=O)CCl (centres undefined)
active: SR leukemia -29.6% | OVCAR-8 ovarian -20.8% | OVCAR-5 ovarian -77.5% | OVCAR-4 ovarian -27.2% | SK-OV-3 ovarian -20.4% | IGROV1 ovarian -54.6% | OVCAR-3 ovarian -91.1% | HS 578T breast -28.3% | NCI/ADR-RES ovarian -7.93% | T-47D breast -42% | BT-549 breast -86.4% | MDA-MB-435 melanoma -20.9% | SW-620 colon -81.7% | MCF7 breast -49.4% | HCT-116 colon -93.2% | HCC-2998 colon -93.9% | KM12 colon -91.7%

O=C1N=C(N2CCOCC2)S/C1=C\c1cn(-c2ccccc2)nc1-c1ccccc1
inactive: SR leukemia 71.5% | OVCAR-8 ovarian 69.9% | OVCAR-5 ovarian 109% | OVCAR-4 ovarian 25.1% | SK-OV-3 ovarian 83.3% | IGROV1 ovarian 79.9% | OVCAR-3 ovarian 58% | HS 578T breast 57.4% | NCI/ADR-RES ovarian 60.2% | T-47D breast 62.4% | BT-549 breast 53.8% | MDA-MB-435 melanoma 65.3% | SW-620 colon 98.8% | MCF7 breast 81.5% | HCT-116 colon 64.4% | HCC-2998 colon 100% | KM12 colon 96.4%

O=[N+]([O-])c1ccc2[nH]cc(-c3c4ccccc4cc4[nH]c5ccc([N+](=O)[O-])cc5c34)c2c1
active: OVCAR-3 ovarian -7.76% | NCI/ADR-RES ovarian 8.13% | T-47D breast -10.2% | MDA-MB-435 melanoma -11.6% | MCF7 breast 8.11% | HCT-116 colon 9.37% | KM12 colon 5.55%
inactive: SR leukemia 10.2% | RPMI-8226 leukemia 11.6% | OVCAR-5 ovarian 67.8% | OVCAR-4 ovarian 26.7% | SK-OV-3 ovarian 64.4% | HS 578T breast 30.4% | BT-549 breast 19.2% | SW-620 colon 28% | HCC-2998 colon 57.6%

O=C(Nc1ccc(Cl)cc1)Nc1ccccc1CNc1nc(Nc2ccc(OCCN3CCCC3)cc2)ncc1Cl
inactive: OVCAR-5 ovarian 105% | SK-OV-3 ovarian 91.6% | IGROV1 ovarian 15.8% | HS 578T breast 96.4% | T-47D breast 105% | BT-549 breast 77.6% | KM12 colon 11.3%
active: SR leukemia 1.33% | RPMI-8226 leukemia -24.2% | OVCAR-4 ovarian -47.4% | OVCAR-3 ovarian -77.9% | MDA-MB-435 melanoma -28.9% | SW-620 colon -14.9% | MCF7 breast -10.5% | HCT-116 colon -28.7% | HCC-2998 colon -21.1%

O=C1NC(=O)/C(=C/c2ccc(Cl)cc2Cl)N1
inactive: SR leukemia 93% | OVCAR-8 ovarian 101% | OVCAR-5 ovarian 106% | OVCAR-4 ovarian 97.4% | SK-OV-3 ovarian 98.9% | IGROV1 ovarian 106% | OVCAR-3 ovarian 105% | NCI/ADR-RES ovarian 106% | T-47D breast 90.9% | BT-549 breast 104% | MDA-MB-435 melanoma 116% | SW-620 colon 102% | MCF7 breast 95.3% | HCT-116 colon 114% | HCC-2998 colon 102% | KM12 colon 103%

CCOC(=O)Nc1cc(-c2ccc(C)c(NS(C)(=O)=O)c2)nn2c(C)nnc12
active: RPMI-8226 leukemia -20.4% | SK-OV-3 ovarian 4.31% | IGROV1 ovarian -45.6% | OVCAR-3 ovarian -10.4% | HS 578T breast 9.38% | MDA-MB-435 melanoma 9.2% | HCC-2998 colon -58%
inactive: SR leukemia 24.9% | OVCAR-5 ovarian 32.2% | OVCAR-4 ovarian 22.8% | NCI/ADR-RES ovarian 53.3% | BT-549 breast 49.5% | SW-620 colon 30.2% | MCF7 breast 13% | HCT-116 colon 15.6% | KM12 colon 12.2%

CC(C)=CCNc1ncnc2c1ncn2C1OC(COP(=O)(O)O)C(O)C1O (centres undefined)
active: SR leukemia -15.2% | OVCAR-3 ovarian 0.0655% | T-47D breast 3.18%
inactive: RPMI-8226 leukemia 109% | OVCAR-5 ovarian 74.5% | OVCAR-4 ovarian 85.4% | SK-OV-3 ovarian 12.9% | IGROV1 ovarian 54.6% | HS 578T breast 63.8% | NCI/ADR-RES ovarian 39.1% | MDA-MB-435 melanoma 56.7% | SW-620 colon 37.6% | MCF7 breast 16.5% | HCT-116 colon 19.2% | HCC-2998 colon 69.6% | KM12 colon 69.6%

O=C(c1ccc(Cl)cc1)c1ccc(Cl)cc1
inactive: SR leukemia 93.3% | RPMI-8226 leukemia 115% | OVCAR-5 ovarian 88.7% | OVCAR-4 ovarian 92.4% | SK-OV-3 ovarian 114% | IGROV1 ovarian 124% | OVCAR-3 ovarian 105% | HS 578T breast 130% | NCI/ADR-RES ovarian 103% | T-47D breast 101% | MDA-MB-435 melanoma 107% | SW-620 colon 103% | MCF7 breast 104% | HCT-116 colon 110% | HCC-2998 colon 96.7% | KM12 colon 110%

CC(=O)Nc1c(Cl)cc2c(c1Cl)Cc1ccccc1-2
inactive: SR leukemia 101% | OVCAR-8 ovarian 102% | OVCAR-5 ovarian 85.4% | OVCAR-4 ovarian 100% | SK-OV-3 ovarian 113% | IGROV1 ovarian 93% | OVCAR-3 ovarian 105% | HS 578T breast 114% | NCI/ADR-RES ovarian 103% | T-47D breast 89.5% | MDA-MB-435 melanoma 122% | SW-620 colon 103% | MCF7 breast 91.1% | HCT-116 colon 99.1% | HCC-2998 colon 107% | KM12 colon 97.2%

CN1CCN(CCCOc2ccc3ncnc(Nc4ccc(OCc5cccc(F)c5)c(Cl)c4)c3c2)CC1
inactive: SK-OV-3 ovarian 12.4% | NCI/ADR-RES ovarian 18.3% | BT-549 breast 72%
active: SR leukemia -6.49% | RPMI-8226 leukemia -24.6% | OVCAR-4 ovarian -19.9% | IGROV1 ovarian -34.9% | OVCAR-3 ovarian -6.29% | HS 578T breast -19.3% | T-47D breast -15.6% | MDA-MB-435 melanoma -88.4% | SW-620 colon -78.7% | MCF7 breast -69.2% | HCT-116 colon -87.9% | HCC-2998 colon -80.9% | KM12 colon -56%

O=C(Nc1ccccc1S)c1ccccc1
inactive: SR leukemia 82.6% | OVCAR-8 ovarian 105% | OVCAR-5 ovarian 123% | OVCAR-4 ovarian 98.4% | SK-OV-3 ovarian 115% | IGROV1 ovarian 107% | OVCAR-3 ovarian 112% | NCI/ADR-RES ovarian 98.1% | T-47D breast 105% | BT-549 breast 99.9% | MDA-MB-435 melanoma 101% | SW-620 colon 98.5% | MCF7 breast 91.1% | HCT-116 colon 96.2% | HCC-2998 colon 109% | KM12 colon 104%

C=C1CCC2C(C)(COC(=O)CC)C(OC(=O)CC)CCC2(C)C1C/C=C1/C(=O)OCC1OC(=O)CC (centres undefined)
active: SR leukemia -23% | OVCAR-8 ovarian -13.9% | OVCAR-5 ovarian -1.17% | IGROV1 ovarian -0.405% | OVCAR-3 ovarian -86.1% | NCI/ADR-RES ovarian -22.9% | T-47D breast -51.9% | MDA-MB-435 melanoma 2.16% | SW-620 colon -62.2% | MCF7 breast -35.1% | HCT-116 colon -100% | HCC-2998 colon -65.8% | KM12 colon 3.97%
inactive: OVCAR-4 ovarian 18.7% | SK-OV-3 ovarian 103% | BT-549 breast 83.6%

CCOC(CNCc1cc(C)c2[nH]c3ccccc3c2c1C)OCC
inactive: SR leukemia 77.4% | OVCAR-8 ovarian 89.5% | OVCAR-5 ovarian 99.3% | OVCAR-4 ovarian 58.7% | SK-OV-3 ovarian 93.1% | IGROV1 ovarian 83.9% | OVCAR-3 ovarian 83.9% | HS 578T breast 84.6% | NCI/ADR-RES ovarian 77.2% | T-47D breast 84.9% | BT-549 breast 76.4% | MDA-MB-435 melanoma 92.3% | SW-620 colon 95.1% | MCF7 breast 81.3% | HCT-116 colon 53.5% | HCC-2998 colon 45.1% | KM12 colon 94.4%

O=C(O)CNC(=O)C1(N2C(=O)c3ccccc3C2=O)CCCC1
inactive: SR leukemia 99.3% | OVCAR-8 ovarian 104% | OVCAR-5 ovarian 101% | OVCAR-4 ovarian 99.4% | SK-OV-3 ovarian 111% | IGROV1 ovarian 119% | OVCAR-3 ovarian 139% | HS 578T breast 128% | NCI/ADR-RES ovarian 110% | T-47D breast 102% | BT-549 breast 101% | MDA-MB-435 melanoma 96.3% | SW-620 colon 110% | MCF7 breast 92% | HCT-116 colon 103% | HCC-2998 colon 104% | KM12 colon 118%

Cc1cn(C(C=O)OC(C=O)CO)c(=O)[nH]c1=O (centres undefined)
inactive: SR leukemia 93.9% | RPMI-8226 leukemia 107% | OVCAR-5 ovarian 111% | OVCAR-4 ovarian 96.9% | SK-OV-3 ovarian 103% | IGROV1 ovarian 102% | OVCAR-3 ovarian 109% | HS 578T breast 103% | NCI/ADR-RES ovarian 107% | BT-549 breast 107% | MDA-MB-435 melanoma 106% | SW-620 colon 105% | MCF7 breast 95.1% | HCT-116 colon 103% | HCC-2998 colon 119% | KM12 colon 103%

From PubChem BioAssay (NCI)
